Source: the OligoGym collection

Biological target: LRRC45
Assay: pooled miR-30 sensor sort-seq; sequence = guide strand
Conditions: shRNA
Note: reference of the scale not given here.

Sequence	sensor-assay potency score (higher = more potent)
ATGCTGGTCATCTCCTGCCTGG	-1.52
TTATCAATAGTCTCCATCAAGT	-1.42
TAGACTCCCGCTCTGCAGCTTC	-0.306
TGCAGCTTCCTGCTGCTCCAGC	-1.24
TTCTGCAGGAAGCTCGCCCTCT	-0.654
TTGAGAGCGTTGATGATGGAGT	-0.215

Biological target: LRRC8D
Assay: as above
Conditions: shRNA

Sequence	sensor-assay potency score (higher = more potent)
TTGTAGCTCACATCTAAGCATC	-1.4
TGATCTTCCACAACAAGCCCGC	-0.444
TTATCCAGGATTGTCATGCTGG	-0.286
TTAAGTACAACTCTCGAAGGTT	0.166
TAACATAACAACAGCTAGGTAA	-0.029
TAGCTCACATCTAAGCATCTGA	0.32
TTTTTGAGCAAATACACCCAGG	-0.941
TTTGTAAACATTCAGTAGCGGC	-0.948
TAAGGTGCCGCAACTCTCGGAG	0.33
TATAGATCAAGTCACTATCTTC	-0.519
TTAACATAACAACAGCTAGGTA	-0.589
TTATGAATGACTAACTTTGTAA	-0.367

Biological target: LSG1
Assay: as above
Conditions: shRNA

Sequence	sensor-assay potency score (higher = more potent)
TTGTGTATCTGCCTCTTCTGTG	-0.396
TTGTGTGCAACCAGGAGTCAGT	-0.781
TTCTGTTCCTCTTCTAGCCGGA	0.394
TGATTGTTGAACTCTTACCAAC	-1.62
TAATATTAAGTTTTTCAGCTAC	-0.362
TTGATTGTTGAACTCTTACCAA	-0.2
TAGCTCCTTAAAGAGCTCCAGT	-1.06
TTGTTGAACTCTTACCAACATT	-1.39
TTGCTTTGTCTATCATCTCTGT	-0.0591
TTGAACTCTTACCAACATTAGG	-1.3
TTTCGAGCATCTACTATCTGGA	-0.305
TGTGTCTCGTGAACCATCCCTT	0.477

Biological target: LTA4H
Assay: as above
Conditions: shRNA

Sequence	sensor-assay potency score (higher = more potent)
TAAACTTCATTCTTCCTTGTTC	0.185
TGTAACTTTGTCTTTCTCCAAG	-0.956
TATATCTGTCAGATCAACCACA	0.143
TTTTTCTATTGTAAGGTCCTTT	0.0919
TTTCACAGAAGGAGTGTCCTGA	0.561
TTTGTATCCAAAACCAGGCTGC	0.416
TTGTCCATTGATCACTACTTTT	-1.71
TTCATGTGCAATGACATTGGAG	-0.277
TTTGACTTCTTGTCCATTGATC	-0.618
TTGGAGAGTGACTTGTCGCCTG	0.145
